These results are taken from PubChem BioAssay (Tox21).

SMILES strings stand for the structures. Several values for one entry are separate records, joined by “and”; a condition that tells them apart may be missing. Equal entries are not always repeated. Records with an inconclusive call do not appear. Where a structure was tested more than once in an assay, its records may differ in their call. Activity calls are given as the source filed them. Unless noted, calls follow the shape of the full dose curve.

Assay [1] in a line: Nuclear factor erythroid 2-related factor 2/antioxidant responsive element (Nrf2/ARE) small molecule agonists: qHTS cell viability counter screen in human keratinocytes (AID 1919968; active = well fitted curve in the direction sought with a large enough effect in the repeat runs; an effect the other way counts as inactive or inconclusive; also: nearly all actives have a fitted effect of over 55% in size). An outline of the steps:
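CellTiter-Fluor fluorescence, read 1 h after reagent, gave viability in the same wells as the ARE-luciferase assay. KeratinoSens cells (1,500/well) had 23 h compound exposure at 37 C/5% CO2 following 5 h plating.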
On the technique in general: Quantitative high-throughput screening tests each substance at several concentrations.

A short description of assay [2]: Nuclear factor erythroid 2-related factor 2/antioxidant responsive element (Nrf2/ARE) small molecule agonists: luciferase reporter gene qHTS assay in human keratinocytes (AID 1919969). Also: nearly all actives have a fitted effect of over 35% in size. Also: potency is read from the fitted curve at half-maximal effect.
In assay [3] the target is Gonadotropin-releasing hormone receptor (Homo sapiens) (UniProt P30968). Briefly: Human gonadotropin-releasing hormone receptor (GnRHR) small molecule agonists, calcium flux assay in GnRHR-HEK293 cells (AID 1920063). Also: nearly all actives have a fitted effect of over 35% in size. The procedure, abridged:
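Agonist mode: compounds at 15 concentrations, in triplicate, went onto calcium dye-loaded GnRHR-HEK293 cells. Intracellular calcium was then followed as 480/540 nm fluorescence at 1 s intervals over 3 min.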
A general note: Calcium assays in cells follow changes in intracellular calcium, usually with a dye or a luminescent sensor.

Assay [4] concerns the target KiSS-1 receptor (Homo sapiens) (UniProt Q969F8). As to the kind of experiment: Human kisspeptin (KISS1R) small molecule agonists, calcium flux assay in KISS1R-HEK293 cells (AID 1920064; active = well fitted curve in the direction sought with a large enough effect in the repeat runs; an effect the other way counts as inactive or inconclusive). The procedure, abridged:
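Agonist mode: intracellular calcium rise tracked at 1 s intervals over 3 min (480/540 nm) immediately after compound addition to dye-loaded KISS1R-HEK293 stable cells. Each compound tested at 15 concentrations in triplicate.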

Assay [5] is described as follows: G protein-coupled receptor (GPCR) small molecule agonists, calcium flux assay: HEK293 wild type cell line counter screen (AID 1920065). An outline of the steps:
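Calcium flux counter screen: compound added in agonist mode at 15 concentrations in triplicate to dye-loaded parental HEK293 cells. Fluorescence (480/540) read kinetically for 3 min; ATP served as positive control.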

Assay [6] can be described thus: p53 small molecule agonists, cell-based qHTS assay with human liver microsomes: qHTS cell viability counter screen (AID 1963579). Also: nearly all actives have a fitted effect of over 45% in size. Also: potency is read from the fitted curve at half-maximal effect. An outline of the steps: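 p53RE-bla cells (4,000/well) were pre-incubated 5 h at 37 C, then given compounds in DMSO plus human liver microsomes (0.5 mg/mL final) and NADPH (0.5 mg/mL final) for 16 h at 37 C. Viability was read by CellTiter-Glo luminescence.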

Assay [7] can be described thus: p53 small molecule agonists, cell-based qHTS assay with rat liver microsomes: qHTS cell viability counter screen (AID 1963580). Also: nearly all actives have a fitted effect of over 45% in size. An outline of the steps: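 Rat liver microsome (0.5 mg/mL final) and NADPH (0.5 mg/mL final) co-incubation with compounds for 16 h at 37 C on HCT-116 p53RE-bla cells; cytotoxicity taken from intracellular ATP luminescence.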
Assay [8] can be described thus: p53 small molecule agonists, cell-based qHTS assay: qHTS cell viability counter screen (AID 1963581). Also: nearly all actives have a fitted effect of over 45% in size. An outline of the steps: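 Counter screen read by CellTiter-Glo luminescence (ATP content, 30 min at room temperature), run in the same wells as the beta-lactamase reporter read. HCT-116 p53RE-bla cells saw compounds for 16 h at 37 C.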
In assay [9] the target is 5-hydroxytryptamine receptor 2A (Homo sapiens) (UniProt P28223). Briefly: 5-hydroxytryptamine receptor 2A (HTR2A) small molecule antagonists, cell-based qHTS assay (AID 1963586). Also: nearly all actives have a fitted effect of over 45% in size. An outline of the steps: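 CHO cells stably expressing human HTR2A were plated for 18 h at 37 C, then loaded with calcium dye for 1 h. Compounds were preincubated 5 min at room temperature before DOI (4 nM solution) was added. Kinetic fluorescence was read for 3 min.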

The target is the same in assay [10]. Briefly: 5-hydroxytryptamine receptor 2A (HTR2A) small molecule agonists, cell-based qHTS assay (AID 1963587). Also: nearly all actives have a fitted effect of over 30% in size. An outline of the steps: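 Kinetic calcium-flux fluorescence (2 min, 1 sec intervals) after compound addition in agonist mode. HTR2A-CHO cells were cultured 18 h, then dye-loaded 1 h at 37 C.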
Assay [11] concerns the target Muscarinic acetylcholine receptor M1 (Homo sapiens) (UniProt P11229). Briefly: Cholinergic receptor muscarinic 1 (CHRM1) small molecule antagonists, cell-based qHTS assay (AID 1963588). Also: nearly all actives have a fitted effect of over 40% in size. The procedure, abridged:
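Compounds were tested at 15 concentrations in three independent runs. Dye-loaded CHRM1-CHO cells were exposed 5 min at room temperature before stimulation by acetylcholine added at 50nM. Intracellular calcium was read kinetically on FDSS for 3 min.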

Assay [12] has the same target. Briefly: Cholinergic receptor muscarinic 1 (CHRM1) small molecule agonists, cell-based qHTS assay (AID 1963589). Also: nearly all actives have a fitted effect of over 35% in size. The procedure, abridged: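 Agonist-mode calcium-flux screen: compounds at 15 concentrations, three independent runs, were pin-transferred onto dye-loaded human CHRM1-CHO cells. Fluorescence was then recorded kinetically every second over minutes.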
The nature of assay [13]: cAMP Responsive Elements (CRE) small molecule agonists, cell-based qHTS assay (AID 1963590). An outline of the steps: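 Agonist mode: compound added to CRE-bla HEK 293T cells (2,000/well, 18 h after plating) for 3 h at 37 C/5% CO2. Reporter activity detected via FRET beta-lactamase substrate, 2 h room-temperature loading.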
A short description of assay [14]: cAMP Responsive Elements (CRE) small molecule antagonists, cell-based qHTS assay (AID 1963591; active = well fitted inhibition curve with a large enough effect in the signal ratio in the repeat runs, not every such curve was filed as active; the % refers to the signal ratio). The procedure, abridged: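 Antagonist mode: compounds are added alongside the adenylyl cyclase activator NKH477 (0.25 uM final) to CRE-bla HEK293T cells for 3 h. LiveBLAzer FRET substrate, 2 h at room temperature, reports bla expression.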
Assay [15] addresses Beta-2 adrenergic receptor (Homo sapiens) (UniProt P07550). As to the kind of experiment: Adrenergic beta2 receptor (ADRB2) small molecule antagonists, cell-based qHTS assay (AID 1963592). Also: series mostly up to about 92 µM; nearly all actives have a fitted effect of over 50% in size. An outline of the steps:
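Assay format: CHO-ADRB2 cells, 18-20hr seeding at 37C/5% CO2, then compound plus 1nM isoproterenol agonist mix for 0.5hr RT. Homogeneous time-resolved fluorescence cAMP detection after 1hr, expressed as 665/615 nm ratio.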

The target is the same in assay [16]. As to the kind of experiment: Adrenergic beta2 receptor (ADRB2) small molecule agonists, cell-based qHTS assay (AID 1963593).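 Also: CHO cells stably overexpressing human ADRB2.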 An outline of the steps:
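CHO cells stably over-expressing ADRB2 were plated overnight at 37C, then dosed with compounds plus a stimulation mix containing 100uM IBMX and 25uM Ro-20-1724 for 0.5hr at room temperature. cAMP was measured by HTRF competition, 1hr.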

Assay [17] addresses D(2) dopamine receptor (Homo sapiens) (UniProt P14416). Briefly: Dopamine D2 receptor (DRD2) small molecule agonists, cell-based qHTS assay (AID 1963594). Also: nearly all actives have a fitted effect of over 35% in size. The procedure, abridged: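 cAMP accumulation in DRD2-HEK293 cells measured by HTRF after 1 h detection; compounds added 10 min before NKH477 (200nM […]) forskolin-analogue stimulation, 30 min at room temperature, with Ro20-1724 present at 0.1 mM final.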

Assay [18] shares this target. As to the kind of experiment: Dopamine D2 receptor (DRD2) small molecule antagonists, cell-based qHTS assay (AID 1963595; active = well fitted inhibition curve with a large enough effect in the signal ratio in the repeat runs, with a control signal flat; the % refers to the signal ratio). An outline of the steps:
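DRD2-HEK293; 0.1 mM Ro20-1724; cpd 10 min RT; NKH477 200 nM + quinpirole 12 nM, 30 min RT; HTRF cAMP (cAMP-d2/anti-cAMP cryptate), 665/620 nm ratio after 1 h.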

Muscarinic acetylcholine receptor M1 (Homo sapiens), sequence (P11229 whole entry, looked up): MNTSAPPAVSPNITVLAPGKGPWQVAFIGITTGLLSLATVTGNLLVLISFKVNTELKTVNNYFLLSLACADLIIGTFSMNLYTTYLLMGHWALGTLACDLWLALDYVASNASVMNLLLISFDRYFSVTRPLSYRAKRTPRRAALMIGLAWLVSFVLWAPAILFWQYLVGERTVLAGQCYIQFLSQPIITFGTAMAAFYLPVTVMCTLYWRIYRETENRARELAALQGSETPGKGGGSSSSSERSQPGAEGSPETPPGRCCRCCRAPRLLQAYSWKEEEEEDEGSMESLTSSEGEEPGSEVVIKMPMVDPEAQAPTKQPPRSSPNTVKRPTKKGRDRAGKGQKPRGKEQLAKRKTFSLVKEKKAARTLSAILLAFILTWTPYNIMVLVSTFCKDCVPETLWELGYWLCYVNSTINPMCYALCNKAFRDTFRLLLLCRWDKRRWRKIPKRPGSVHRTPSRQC
Gonadotropin-releasing hormone receptor (Homo sapiens), sequence (P30968 whole entry, looked up): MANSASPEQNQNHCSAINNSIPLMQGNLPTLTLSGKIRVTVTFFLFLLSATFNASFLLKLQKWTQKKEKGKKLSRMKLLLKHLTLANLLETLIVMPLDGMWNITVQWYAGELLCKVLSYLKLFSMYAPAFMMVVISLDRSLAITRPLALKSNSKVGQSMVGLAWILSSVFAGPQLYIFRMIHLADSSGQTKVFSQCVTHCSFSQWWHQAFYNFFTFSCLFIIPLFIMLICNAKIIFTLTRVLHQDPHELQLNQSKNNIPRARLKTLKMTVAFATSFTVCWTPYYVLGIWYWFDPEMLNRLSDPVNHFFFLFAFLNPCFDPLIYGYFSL
Beta-2 adrenergic receptor (Homo sapiens), sequence (P07550 whole entry, looked up): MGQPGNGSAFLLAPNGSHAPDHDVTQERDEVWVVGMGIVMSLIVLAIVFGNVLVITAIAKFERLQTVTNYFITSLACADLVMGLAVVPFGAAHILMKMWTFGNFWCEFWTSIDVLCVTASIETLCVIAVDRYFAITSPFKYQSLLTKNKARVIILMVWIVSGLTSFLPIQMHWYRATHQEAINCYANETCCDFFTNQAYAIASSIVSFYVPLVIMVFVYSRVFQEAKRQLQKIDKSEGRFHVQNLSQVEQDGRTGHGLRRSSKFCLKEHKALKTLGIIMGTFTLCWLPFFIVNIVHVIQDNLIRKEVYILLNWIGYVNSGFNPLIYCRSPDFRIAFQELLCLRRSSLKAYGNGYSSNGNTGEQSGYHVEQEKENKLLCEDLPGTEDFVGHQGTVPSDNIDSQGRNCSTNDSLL
D(2) dopamine receptor (Homo sapiens), sequence (P14416 whole entry, looked up): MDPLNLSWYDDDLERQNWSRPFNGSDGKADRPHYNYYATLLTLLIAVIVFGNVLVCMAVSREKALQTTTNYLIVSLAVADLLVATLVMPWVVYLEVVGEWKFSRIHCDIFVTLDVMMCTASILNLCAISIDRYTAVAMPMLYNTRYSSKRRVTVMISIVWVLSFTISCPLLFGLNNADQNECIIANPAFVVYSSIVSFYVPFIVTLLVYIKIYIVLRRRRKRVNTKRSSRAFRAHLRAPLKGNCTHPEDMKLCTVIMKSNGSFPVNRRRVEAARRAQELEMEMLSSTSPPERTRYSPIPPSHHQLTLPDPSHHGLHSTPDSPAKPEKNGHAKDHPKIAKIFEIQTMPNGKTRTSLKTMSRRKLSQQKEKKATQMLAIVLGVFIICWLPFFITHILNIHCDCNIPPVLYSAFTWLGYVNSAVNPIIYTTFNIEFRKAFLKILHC
5-hydroxytryptamine receptor 2A (Homo sapiens), sequence (P28223 whole entry, looked up): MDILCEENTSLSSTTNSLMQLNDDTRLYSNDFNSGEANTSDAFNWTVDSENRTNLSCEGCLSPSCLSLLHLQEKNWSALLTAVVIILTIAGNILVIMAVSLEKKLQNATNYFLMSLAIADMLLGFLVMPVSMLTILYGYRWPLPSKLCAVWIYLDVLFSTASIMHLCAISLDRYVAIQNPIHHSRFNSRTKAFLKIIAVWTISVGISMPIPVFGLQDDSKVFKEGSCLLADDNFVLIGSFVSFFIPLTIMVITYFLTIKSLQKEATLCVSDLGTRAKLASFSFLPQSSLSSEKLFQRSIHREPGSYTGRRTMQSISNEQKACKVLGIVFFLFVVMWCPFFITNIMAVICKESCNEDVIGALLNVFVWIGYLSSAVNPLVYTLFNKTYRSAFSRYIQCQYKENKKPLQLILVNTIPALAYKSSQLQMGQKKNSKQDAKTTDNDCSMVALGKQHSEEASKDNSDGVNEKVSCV
KiSS-1 receptor (Homo sapiens), sequence (Q969F8 whole entry, looked up): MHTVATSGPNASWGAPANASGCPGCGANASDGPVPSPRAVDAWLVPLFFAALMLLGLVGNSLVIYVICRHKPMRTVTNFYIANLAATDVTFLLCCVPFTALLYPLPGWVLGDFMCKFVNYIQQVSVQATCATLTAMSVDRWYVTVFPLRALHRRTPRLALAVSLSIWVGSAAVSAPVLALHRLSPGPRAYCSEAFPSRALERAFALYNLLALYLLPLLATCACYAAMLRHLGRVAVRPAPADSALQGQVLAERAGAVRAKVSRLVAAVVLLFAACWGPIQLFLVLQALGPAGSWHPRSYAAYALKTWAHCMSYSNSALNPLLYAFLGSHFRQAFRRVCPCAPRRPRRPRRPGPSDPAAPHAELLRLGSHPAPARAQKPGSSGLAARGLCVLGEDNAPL

`CC(=O)Nc1ccccc1`: the Potency entry in [1], in [2], in [3], in assay [4], in assay [5] and in assay [6] was “inactive” in each case. Further, the Potency entry in assay [7], in assay [8], in assay [9], in assay [10], in assay [11] and in assay [12] was “inactive” in each case. Further, the Potency entry in assay [13], in [14], in [15], in assay [16], in assay [17] and in assay [18] was “inactive” each time.
`O=C(Oc1ccccc1)c1ccccc1O`: the Potency result in [1], in assay [3], in assay [4], in assay [5], in [7] and in assay [8] was “inactive” in each case. For the same compound, the Potency result in assay [9], in assay [10], in assay [11], in assay [13], in assay [14] and in assay [15] was “inactive” each time. Also, the Potency entry in assay [16], in assay [17] and in [18] was “inactive” each time. Further, the Potency result in assay [2] was “inactive and 68.6 µM (active)”; in assay [6], “inactive and 40.8 µM (active)”.
As to `CC(=O)CCC(=O)O`, the Potency result in assay [1], in assay [2], in assay [3], in [4], in [5] and in [6] was “inactive” each time. In addition, the Potency result in [7], in [8], in assay [9], in assay [10], in assay [11] and in [12] was “inactive” each time. Also, the Potency entry in assay [13], in assay [15], in [16], in assay [17] and in [18] was “inactive” throughout.
Consider `O=c1oc(=O)c2cc3c(=O)oc(=O)c3cc12`, for which the Potency result in assay [1], in [2], in [3], in assay [4], in [5] and in assay [6] was “inactive” throughout. The Potency entry in [7], in [8], in [10], in [11], in [12] and in [13] was “inactive” in each case. The Potency entry in assay [14], in assay [15], in assay [17] and in [18] was “inactive” each time.
Regarding `OCc1cccnc1`, the Potency entry in assay [1], in assay [2], in assay [3], in assay [4], in assay [5] and in assay [6] was “inactive” throughout. The Potency entry in assay [7], in [8], in [9], in [10], in [11] and in [12] was “inactive” throughout. Further, the Potency result in assay [13], in [14], in assay [15], in [16], in assay [17] and in [18] was “inactive” each time.
With `O=C1NC(=O)C(c2ccccc2)(c2ccccc2)N1`, the Potency result in assay [1], in assay [2], in assay [3], in assay [4], in assay [5] and in [6] was “inactive” throughout. Moreover, the Potency result in [7], in assay [8], in assay [13], in assay [14], in assay [15] and in [16] was “inactive” each time. Also, the Potency entry in assay [17] and in assay [18] was “inactive” in each case.
Regarding `CC[N+](CC)(CC(=O)Nc1c(C)cccc1C)Cc1ccccc1`, the Potency result in assay [1], in [2], in assay [3], in assay [4], in assay [5] and in assay [6] was “inactive” throughout. In addition, the Potency entry in assay [7], in assay [8], in assay [9], in assay [10], in [11] and in assay [12] was “inactive” in each case. For the same compound, the Potency entry in assay [13], in assay [14], in assay [15], in assay [16] and in assay [18] was “inactive” in each case.
